# Bioassay records from PubChem.
# This is a sample that favours compounds with a hit; in the whole collection about 1.7% have one here.
# GLP-1R inv ag – GLP-1 receptor (human) inverse agonism | HEK293 GLP-1R CRE-luciferase, luminescence, 24 h; GLP-1R form is constitutively active | P43220 | AID 624417 | 1.6% of 410,000 active | Potency, µM (series often up to 38.3 µM), for the others: top-dose activity change, negative = inhibition, usual class: inhibitors; note: % is set by controls: 0 for no effect and ±100 for the full control effect; nearly all actives have a fitted effect of over 55% in size
# Target sequence (P43220 whole entry, looked up): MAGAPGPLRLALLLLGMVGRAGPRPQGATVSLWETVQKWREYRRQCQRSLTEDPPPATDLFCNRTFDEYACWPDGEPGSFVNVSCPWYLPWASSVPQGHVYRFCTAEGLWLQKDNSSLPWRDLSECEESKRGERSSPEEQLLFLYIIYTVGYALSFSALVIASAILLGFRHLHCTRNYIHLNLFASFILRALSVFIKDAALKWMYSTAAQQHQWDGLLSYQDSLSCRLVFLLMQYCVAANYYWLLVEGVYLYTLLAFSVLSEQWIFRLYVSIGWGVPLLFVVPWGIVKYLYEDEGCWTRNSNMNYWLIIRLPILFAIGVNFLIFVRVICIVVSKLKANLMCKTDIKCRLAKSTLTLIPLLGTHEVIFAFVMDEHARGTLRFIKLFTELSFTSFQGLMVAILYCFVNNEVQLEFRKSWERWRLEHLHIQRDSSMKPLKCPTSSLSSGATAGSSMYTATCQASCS
#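 HEK293 cells stably co-expressing a cAMP-responsive luciferase reporter and constitutively active GLP-1R were seeded, incubated 12 h, then exposed to compounds for 24 h at 37 C. Luminescence was read 12 min after detection reagent; inverse agonists lower signal.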
# GLP1R ag – agonists of human GLP-1 receptor. 0.007% of 380,000 active. HEK293 GLP-1R CRE-luciferase, luminescence, 4-6 h; cells express a hypersensitive GLP-1R form. P43220. AID 624172. Potency, µM (doses to about 45.6 µM), for inactives: at the highest dose activation, hits mostly activators; note: % of control where 0% means no effect
# PTHR1 agonist – PTHR1 (human) receptor agonism; Q03431; HEK293 GP2 PTHR1 cells, GloSensor cAMP luminescence, 1 h; Potency, µM (series often up to 115 µM), without a hit: at the highest dose activation, most hits filed as activators; 0.075% of 410,000 active; AID 743266; note: nearly all actives have a fitted effect of over 55% in size
#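 HEK-293-derived GP2 cells expressing PTHR1 and a GloSensor cAMP reporter, 3,000/well, plated overnight, given luciferin plus IBMX (each 0.5 mM as added) for 1 h at 37 °C, then compound for 1 h at 37 °C. Luminescence was read after 15 min at room temperature.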
# GLP1R cytotox – cytotoxic in the GLP-1 receptor inverse agonist counter-screen; HEK293 cAMP-luciferase reporter cells, luminescence, 24 h; Potency, µM (highest dose often 38.3 µM), for inactives: top-dose activity change, negative = inhibition, usual class: inhibitors; 0.13% of 410,000 active;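 note: loss of luciferase light is scored as toxicity; % is set by controls: 0 for no effect and ±100 for the full control effect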
#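 Here, cytotoxicity is scored as loss of luminescence. The MLSMR collection was tested on cells seeded in medium containing 10% Nu serum, with a 24 hr compound exposure preceded by 12 hours of culture.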
# The depositor's hits bear a star; i = inactive; ? = inconclusive; / = not tested or not shown; [ ] = dose if it differs, or a comment. Calls come from the whole dose curve; as a rule, active = well fitted curve in the direction sought with a large enough effect; inconclusive = small, poorly fitted or top-dose-only effect, or another doubt; inactive = no such curve, though single readings can be large; an effect the other way counts as inactive or inconclusive. Potency is the fitted concentration of half-maximal effect.
SMILES,GLP-1R inv ag,GLP1R ag,PTHR1 agonist,GLP1R cytotox
O=C(CCCCn1c(=O)[nH]c2ccccc2c1=O)N1CCN(c2cccc(C(F)(F)F)c2)CC1,10µM*,-11%,-34%,?
CCN1C(=O)c2ccccc2Sc2ccc(NC(=O)Nc3ccc(C(C)=O)cc3)cc21,?,/,-55%,1%
Cc1cc2n(n1)CCC(=O)N2Cc1ccc(C(=O)Nc2ccc(F)cc2F)cc1,?,/,-45%,?
Fc1cccc(NC(=S)NCc2ccccc2Cl)c1,10µM*,-1%,-21%,-92%
Cc1cc(C)cc(NC(=S)N=Nc2c(O)n(C)c3ccc(S(=O)(=O)N4CCOCC4)cc23)c1,?,1%,i,?
COCCNC(=S)NCc1ccc2[nH]c3c(c2c1)CCCC3,?,-2%,i,4%
O=C(CCl)N1CCN(S(=O)(=O)c2ccc3ccccc3c2)CC1,10µM*,1%,-32%,?
Cc1ccc(S(=O)(=O)N2CCOCC2)cc1NC(=O)CN1CCN(C)CC1,36%,0%,-12%,0%
CCOCCCNC(=O)c1ccc(-n2c(-c3ccccc3)cc3c2CCCCC3)cc1,0%,/,-2%,2%
CCOC(=O)C1CCCCN1Cc1cccc(OCc2ccccc2)c1 (stereo not given),10µM*,-6%,-10%,5%
COc1ccc(CC2(CO)CCN(Cc3cccc4nccnc34)CC2)cc1,-2%[7.66 µM],5%,i,-4%[7.66 µM]
CCCCN1C(=O)C(=O)NC[C@H]1Cc1cccc2ccccc12,4%,5%,-10%,-8%
CC(C)Oc1ccccc1C1CC(=O)Nc2cc3c(cc21)OCCO3 (stereo not given),-13%,?,-37%,?
Cc1ccc(CN2C(=O)C(=O)c3cc(Br)cc(C)c32)cc1,?,/,-4%,?
CC(C)N(C(=O)CSc1nc2ccccc2n1Cc1ccc(F)cc1)C(C)C,2.8µM*,4%,-8%,?
COC(=O)c1cnn(-c2nc(OC)cc(OC)n2)c1C,-1%,-1%,-20%,7%
Cc1ccc(C(=O)Nc2onc3c2CCCC3)cc1,?,/,-38%,-15%
COc1ccc2[nH]c(=O)cc(C(=O)O)c2c1,2%,-1%,-18%,11%
COc1ccc([C@@H]2[C@@H]3C(=O)N(C(C)(C)C)C(=O)[C@@H]3[C@]3(Cc4ccc(Cl)cc4)C(=O)N(c4ccc(OC)cc4)C(=O)N23)cc1,-10%,1%,i,-3%
CCOC(=O)C1(N(CC)CC)Sc2cc(C)ccc2NC1=O (stereo not given),6.3µM*,4%,i,?
COc1ccc(-c2csc(NC(=O)c3ccccc3NS(=O)(=O)c3ccc(C)cc3)n2)cc1,4.5µM*,-30%,-96%,5%
CCOC(=O)c1nc2sc3c(c2c(=O)n1C(C)C(=O)OCC)CCCC3 (stereo not given),1.3µM*,26%,-5%,18%
CC(O)(c1ccccc1)C(C(c1ccccc1)N1CCOCC1)N1CCOCC1 (stereo not given),8%,-9%,i,-1%
Cc1nn2c(NCC(C)C)c3c(nc2c1-c1ccccc1)CCC3,0%,4%,i,1%
C=CCn1c(NCc2cc(Cl)ccc2O)nc2ccccc21,11µM*,4%,-90%,-1%
SMILES,GLP-1R inv ag,GLP1R ag,PTHR1 agonist,GLP1R cytotox
Cc1ccc(OC(C)C(=O)Nc2ccc(C)c(S(=O)(=O)Nc3ccc(C)cc3C)c2)cc1 (stereo not given),4µM*,-4%,-59%,-9%
c1ccc(CNc2nc(N3CCN(Cc4ccccc4)CC3)nc3ccccc23)cc1,4µM*,9%,-33%,-28%
Cc1cccc(C)c1NC(=S)N(CCN1CCCCCC1)Cc1ccco1,10µM*,0%,-18%,-17%
Cc1ccc(S(=O)(=O)c2nc(S(C)(=O)=O)sc2N2CCCCC2C)cc1 (stereo not given),3.5µM*,-3%,-45%,-22%
COc1cccc(CN(C)CC(=O)Nc2cc(S(=O)(=O)N3CCCC3)ccc2Cl)c1OC,7.9µM*,0%,-43%,4%
CCOc1ccc(S(=O)(=O)N2CCCCC2)c2ccccc12,10µM*,0%,-9%[57.5 µM],1%
CCOc1cc(CNC2CCCC2)cc(Cl)c1OCc1ccc(F)cc1,?,-1%,i,-13%
